Z-score data for 35 molecules are collected here from PubChem BioAssay.

A short description of this assay: modulators of S6 phosphorylation in cells, primary screen, cell-based, A549, cytoblot, luminescence, serum-stimulated (AID 1158).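 Note: serum-stimulated A549 lung adenocarcinoma cells; signal is phosphorylated S6 detected by cytoblot immunostaining with HRP secondary.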 The settings on record: A549 phospho-S6 cytoblot, 5 h, higher = more signal.
As to `CC(C)Cc1ccc(CN2CC[C@@H](NC(=O)Nc3ccccc3)C2)cc1`, the z-score is -1.03.

The molecule `CC(C)C[C@@H]1NC(=O)[C@@H]2C[C@H](C(=O)NCCCCN(C)C)[C@H](c3cccc(OCCO)c3)N2C1=O` yielded a z-score of 0.422. To `CC1CC/C=C\[C@H]2OC34C=CCN(C(C)C)C(=O)[C@H]3N(CCCCCCO)C(=O)[C@@H]4C2C(=O)O1` (stereo not given in full) belongs 1.26; to `COc1ccc(CCNC(=O)[C@@]2(Sc3ccc(C)cc3)CC(=O)N(C3Cc4ccccc4C3)[C@@H]2c2ccc(CO)cc2)cc1`, 1.66; to `COc1ccc(-c2nc(-c3ccccc3)c3c(c2C)CO[Si]3(C(C)C)C(C)C)cn1`, -0.0095. The figure for `CCCC[C@@H]1C[C@H]1[C@@H](NC(=O)c1cccs1)c1ccc(C(F)(F)F)cc1` is -0.79; for `CN1C(=O)C2C=CC(C(O)c3ccc(F)cc3)N(Nc3ccccc3)C2C1=O` (stereo not given) it is -0.85. In turn, `OCC1CC(c2ccccc2)=NO1` (stereo not given) returned a z-score of 0.137. To `COC1OC[C@]2(C)[C@H]3C4=C(CN2C(=O)OC(C)(C)C)[C@H](C)C(CO)C(CO)C4CC[C@@H]13` (stereo not given in full) belongs 0.15.

`NCCCCCCNC(=O)[C@@H]1C[C@@H]2C(=O)N[C@@H](CCCCN)C(=O)N2[C@@H]1c1cccc(OCCO)c1` returned a z-score of -0.447. The figure for `CCOC(=O)C1=C[C@@H](c2ccccc2)N(S(=O)(=O)c2ccc(C)cc2)[C@H]1c1ccccc1Cl` is -0.48; for `CCOc1cc(C(O)C2C=CC3C(=O)N(c4ccccc4)C(=O)C3N2Nc2ccc(C#N)cc2)ccc1O` (stereo not given) it is -1.03; for `CCCCCCCCCCC(O)C1C=CC2C(=O)N(C)C(=O)C2N1NC(=O)OC(C)(C)C` (stereo not given) it is -1.36. For `NCCCCCNC(=O)[C@@H]1C[C@@H]2C(=O)NCC(=O)N2[C@@H]1c1cccc(OCCO)c1`, the z-score was 0.121. Molecule `[N-]=[N+]=NCc1ccccc1[C@H]1OC(c2ccc(OCCCO)cc2)=N[C@@]1(CCS(=O)(=O)c1ccccc1)C(=O)N1CCCCC1` registered a z-score of 0.515. In the case of `CCOC(=O)C[C@H]1[C@H](OC(=O)c2ccccc2-c2ccccc2)[C@@H](NC(=O)c2ccc(-c3ccccc3)cc2)c2cc(OCCCO)ccc2N1C(=O)c1ccc2ccccc2n1`, the z-score is -0.0653. `CCCCCCc1nc(C2CC2)cc2c1[Si](C(C)C)(C(C)C)OC2` registered a z-score of 0.259. The figure for `O=C1C[C@@](C(=O)NCCN2CCOCC2)(c2ccc([N+](=O)[O-])cc2)[C@@H](c2ccc(CO)cc2I)N1C1CCCCC1` is 0.452; for `COC(=O)[C@@]1(Cc2ccc(OC)cc2)[C@H]2c3cc(C(=O)N4CCCC4)n(Cc4c(-c5ccccc5)noc4C)c3C[C@H]2CN1C(=O)c1ccccc1` it is 0.406.

`CC(C)(C)N1CC=CC23O[C@@H]4C=CCCOC(=O)C4[C@H]2C(=O)N(CCO)[C@@H]3C1=O` (stereo not given in full) returned a z-score of 0.461. For the molecule `O=C1O[C@@H](c2ccccc2)[C@@H](c2ccccc2)N2[C@@H](c3ccccc3OCCO)[C@]3(C(=O)Nc4ccc(C#CCCO)cc43)[C@@H](C(=O)N3CCCCCCC3)[C@H]12`, the z-score is -0.544. As for `CO[C@]12C=C(Br)[C@@H](C[C@@H]1c1cccc(C)c1)[C@@]1(CO1)C2=O`, the z-score worked out at 0.149. The figure for `O=C1C2C=CC(C(O)c3ccccc3)N(Nc3ccccc3F)C2C(=O)N1c1ccccc1` (stereo not given) is 0.113. To `CC[C@H]1C2=C3C(CC[C@H]4C(OCc5ccc(F)cc5C(F)(F)F)OC[C@](C)([C@@H]34)N(C(=O)OC(C)(C)C)C2)C(COC)C1COC` (stereo not given in full) belongs -0.371; to `Cc1ccc(S[C@]2(C(=O)O)CC(=O)N(C3Cc4ccccc4C3)[C@@H]2c2ccc(CO)cc2)cc1`, -0.401. The figure for `COc1ccc(NC(=O)O[C@H]2[C@H](OC(=O)Nc3ccccc3)[C@@H](OC(=O)Nc3ccccc3)[C@@H](OC)O[C@@H]2CO)cc1` is 0.256; for `CCCC[C@@H]1C[C@H]1[C@@H](NC(=O)Cc1ccccc1)c1ccc(-c2ccccc2)cc1` it is 0.871.

`N#Cc1ccc(NN2C(C(O)c3ccc(F)cc3)C=CC3C(=O)N(c4ccccc4)C(=O)C32)cc1` (stereo not given) came in with a z-score of -0.491. The figure for `[N-]=[N+]=NCc1ccccc1C[C@]1(C(N)=O)N=C(c2ccc(OCCCO)cc2)O[C@H]1c1ccccc1` is 0.349; for `COCCCNC(=O)[C@@]1(Cc2ccccc2N=[N+]=[N-])N=C(c2ccc(OCCCO)cc2)O[C@H]1c1ccccc1` it is 0.796. `CN(C)CCCNC(=O)[C@@H]1c2ccccc2C(=O)N(Cc2ccccc2Cl)[C@H]1c1ccc(CO)cc1` came in with a z-score of 0.517. `C=C(/C(=C/C[C@H](OC(=O)c1ccncc1)c1ccc(CO)o1)c1cc(C(=O)OC)ccc1OC)C(C)C` showed a z-score of -0.578. The figure for `C=CCC(OC(C)=O)[C@@H]1[C@@H](N(Cc2ccc(-c3cccc(C(F)(F)F)c3)o2)C(=O)c2ccc(-c3ccccc3)cc2)c2cc(OCCCO)ccc2N1C(=O)c1ccc2ccccc2n1` (stereo not given in full) is 1.02. For the molecule `CCCCN1CC=CC23O[C@@H]4/C=C\CCC(C)OC(=O)C4[C@H]2C(=O)N(C(CO)C(C)C)[C@@H]3C1=O` (stereo not given in full), the z-score stood at 1.81. To `[N-]=[N+]=Nc1ccccc1[C@H]1OC(c2ccc(OCCCO)cc2)=N[C@@]1(Cc1ccccc1)C(=O)N1CCCCC1` belongs 0.583.
